Hits are enriched below; roughly 19% of the tested compounds scored in any of these assays.
DT40 TDP1 CPT = qHTS for Inhibitors of human tyrosyl-DNA phosphodiesterase 1 (TDP1): qHTS in cells in presence of CPT | chicken DT40 Tdp1-/-;hTDP1 cells + 20 nM CPT, ATP luminescence, 48 h | Potency, µM (top dose mostly 46.2 µM), for inactives: top-dose activity change, negative = growth inhibition, most hits filed as inhibitors | actives 12% (n = 420,000); note: potency is the fitted concentration of half-maximal effect; nearly all actives have a fitted effect of over 55% in size
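Chicken DT40 Tdp1-/- cells stably complemented with human TDP1 were seeded at 400 cells/well in medium containing 20 nM camptothecin, exposed to pin-transferred compounds, and grown at 37 °C for at least 48 hr. Viability was read as ATP luminescence.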
HT1080 IDH1KD tx = qHTS for induction of synthetic lethality in tumor cells producing 2HG: qHTS for the HT-1080-IDH1KD cell line; HT-1080 IDH1 knockdown viability, ATP luminescence, 48 h; Potency, µM (highest dose often 46.1 µM), for inactives: top-dose activity, negative = toxicity, hits mostly cytotoxic; actives 2% (n = 360,000); AID 686971, 2013;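 note: potency is the fitted concentration of half-maximal effect; 0% = DMSO wells and -100% = cell-free medium wells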
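Viability of IDH1-knockdown HT-1080 fibrosarcoma cells was assessed by CellTiter-Glo after 48 h at 37 °C with titrated compound; concentration-effect curves were classified by fit quality and response size.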
ELG1 repair inh = qHTS screen for small molecules that inhibit ELG1-dependent DNA repair in human embryonic kidney (HEK293T) cells expressing luciferase-tagged ELG1; HEK293T ELG1-luciferase reporter, luminescence, 16 h; DNA damage induced by 5-fluorouridine; AID 504467, 2011; actives 2.3% (n = 330,000); Potency, µM (titrated, usually from 46.1 µM), inactives show at the highest dose activity change, negative = inhibition, usual class: inhibitors; note: potency is the fitted concentration of half-maximal effect; nearly all actives have a fitted effect of over 55% in size
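Reporter activity after DNA damage by 5-fluorouridine is monitored. Compound-treated cells incubate 16 hr at 37 °C, then ONE-Glo is added for 30 min before luminescence reading.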
HT1080-NT tox = qHTS for induction of synthetic lethality in tumor cells producing 2HG: qHTS for the HT-1080-NT fibrosarcoma cell line. HT-1080-NT fibrosarcoma viability, CellTiter-Glo ATP luminescence, 48 h. Potency, µM (doses to about 46.1 µM), without a hit: at the top dose activity, negative = less viability, actives largely listed as cytotoxic. actives 1.6% (n = 360,000);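 note: NT is the 2HG producing partner of a matched IDH1 knockdown line; potency is the fitted concentration of half-maximal effect; 0% = DMSO-treated cells and -100% = media-only wells without cells; nearly all actives have a fitted effect of over 55% in size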
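Luminescent CellTiter-Glo readout after 48 hours of compound exposure at 37 degrees C defined viability of HT-1080-NT cells. Activity was normalized to DMSO wells and cell-free media wells; concentration-response curves were fitted and assigned curve classes.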
IL1B secr inh = qHTS for Inhibitors of Inflammasome Signaling: IL-1-beta AlphaLISA Primary Screen. THP-1 LPS/ATP IL-1B secretion, AlphaLISA, 16 h; stronger effect = lower value. activity change, % at 57.5 µM. actives 4.7% (n = 360,000). AID 743279, 2014; in the data active = activity change below about -50%; inconclusive = mostly about -30% to -49%
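Secreted IL-1B measured by AlphaLISA bead assay after 16 h compound exposure of THP-1 cells; compounds (final up to 57.5 uM) added 1 h before LPS (250 ng/mL) and ATP (1.25 mM) stimulation; lower signal means less secretion.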
TDP1 cell noCPT = qHTS for Inhibitors of human tyrosyl-DNA phosphodiesterase 1 (TDP1): qHTS in cells in absence of CPT; Potency, µM (series often up to 46.2 µM), for inactives: top-dose activity change, negative = growth inhibition, usual class: inhibitors; actives 15% (n = 420,000); DT40 Tdp1-/- hTDP1 cells, no CPT, ATP luminescence, 48 h; note: potency is the fitted concentration of half-maximal effect; nearly all actives have a fitted effect of over 55% in size
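Readout: luminescence from CellTiter-Glo after 30 min in the dark at RT. Cells: DT40 Tdp1-/- with stable hTDP1, 400/well. Exposure: compounds alone, ≥48 hr, 37 °C.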
* = called active by the depositor. Unless noted, calls come from the whole dose curve; as a rule, active = well fitted curve in the direction sought with a large enough effect; inconclusive = small, poorly fitted or top-dose-only effect, or another doubt; inactive = no such curve, though single readings can be large; an effect the other way counts as inactive or inconclusive. Unless noted, % is set by controls: 0 for no effect and ±100 for the full control effect.

Results for CC(=O)Nc1ccc(CN(C)c2c(C)nc3ccc(C(=O)NC4CCN(Cc5ccccc5)CC4)cn23)cc1 ?
DT40 TDP1 CPT: inconclusive; HT1080 IDH1KD tx: inconclusive; HT1080-NT tox: inconclusive; IL1B secr inh: -11; TDP1 cell noCPT: inconclusive

How did CCOC(=O)c1c(C)oc2nc(C)nc(NCCc3ccc(S(N)(=O)=O)cc3)c12 do in these assays?
DT40 TDP1 CPT: 23µM*; TDP1 cell noCPT: 15µM*

Results for CC(C)(C)OC(=O)N1CCCN(C(c2ccnc3ccccc23)c2nnnn2-c2ccc3c(c2)OCCO3)CC1 (centres undefined) ?
DT40 TDP1 CPT: inconclusive; HT1080 IDH1KD tx: inconclusive; HT1080-NT tox: 23µM*; IL1B secr inh: -13; TDP1 cell noCPT: 3.7µM*

What do the screens show for `CN(CC(=O)Nc1ccc(Cl)c(Cl)c1)CC(=O)Nc1ccc2c(c1)OCO2`?
DT40 TDP1 CPT: inconclusive; HT1080 IDH1KD tx: -14%; ELG1 repair inh: -13%; HT1080-NT tox: -19%; IL1B secr inh: -57*; TDP1 cell noCPT: 4%

Results for N#Cc1ccccc1S(=O)(=O)N1CCN(c2nc(-c3cccs3)nc3ccccc23)CC1 ?
DT40 TDP1 CPT: 16µM*; HT1080 IDH1KD tx: 15%; HT1080-NT tox: 14%; TDP1 cell noCPT: 7.9µM*

What do the screens show for `CCOC(=O)c1cc(NC(=O)c2ccccc2)c(=O)n2c1oc1ccc(Cl)cc12`?
DT40 TDP1 CPT: -23%; TDP1 cell noCPT: inconclusive

How did CN(C(=O)CSc1nnc(-c2ccccc2F)o1)C1CCCCC1 do in these assays?
DT40 TDP1 CPT: -4%; TDP1 cell noCPT: 1%

Results for Cc1ccc2[nH]c(=O)c(CNS(=O)(=O)c3ccccc3)c(-c3ccccc3)c2c1 ?
DT40 TDP1 CPT: inconclusive; HT1080 IDH1KD tx: -20%; ELG1 repair inh: inconclusive; HT1080-NT tox: -8%; IL1B secr inh: -10; TDP1 cell noCPT: 18µM*

How did CCn1nc(C)c(C(=O)Nc2cc(Oc3cc(C)cc(C)c3)cc([N+](=O)[O-])c2)c1C do in these assays?
DT40 TDP1 CPT: inconclusive; HT1080 IDH1KD tx: inconclusive; ELG1 repair inh: 13µM*; HT1080-NT tox: inconclusive; IL1B secr inh: 7; TDP1 cell noCPT: 21µM*

What do the screens show for `COC(=O)c1cccc(Nc2nc3ccccc3nc2C)c1`?
DT40 TDP1 CPT: 18µM*; HT1080 IDH1KD tx: inconclusive; ELG1 repair inh: inconclusive; HT1080-NT tox: -26%; IL1B secr inh: 13; TDP1 cell noCPT: inconclusive

Results for Cc1ccc(-n2c(SCC(=O)O)nc3sc4c(c3c2=O)CC(C)(C)SC4)cc1 ?
DT40 TDP1 CPT: -1%; HT1080 IDH1KD tx: 7%; HT1080-NT tox: 5%; IL1B secr inh: -13; TDP1 cell noCPT: 18%

How did COc1cccc(NC(=O)C2CCN(S(=O)(=O)c3ccc4c(c3)NC(=O)C(C)S4)CC2)c1 (centres undefined) do in these assays?
DT40 TDP1 CPT: 21µM*; HT1080 IDH1KD tx: -17%; ELG1 repair inh: -23%; HT1080-NT tox: -26%; IL1B secr inh: 26; TDP1 cell noCPT: 21µM*

What do the screens show for `COc1cc(/C=C2/SC(=S)N(CC3CCCO3)C2=O)ccc1O` (centres undefined)?
DT40 TDP1 CPT: -19%; HT1080 IDH1KD tx: 1%; ELG1 repair inh: inconclusive; HT1080-NT tox: -8%; IL1B secr inh: -74*; TDP1 cell noCPT: inconclusive

What do the screens show for `c1ccc(Sc2ccncc2)cc1`?
DT40 TDP1 CPT: 1%; HT1080 IDH1KD tx: 5%; HT1080-NT tox: 1%; IL1B secr inh: -25; TDP1 cell noCPT: 3%

How did CCCCc1nn2c(=O)cc(COC(=O)c3cccc(NC(=O)c4cccc(Cl)c4)c3)nc2s1 do in these assays?
DT40 TDP1 CPT: -3%; TDP1 cell noCPT: -3%

How did Cc1ccc2[nH]c3c(NCc4ccccc4)ncnc3c2c1 do in these assays?
DT40 TDP1 CPT: 21µM*; HT1080 IDH1KD tx: -23%; ELG1 repair inh: inconclusive; HT1080-NT tox: -16%; IL1B secr inh: -2; TDP1 cell noCPT: 16µM*

How did O=C(CCS(=O)(=O)c1ccccc1)N(CCCN1CCOCC1)c1nc2ccccc2s1 do in these assays?
DT40 TDP1 CPT: 5.2µM*; HT1080 IDH1KD tx: inconclusive; ELG1 repair inh: inconclusive; HT1080-NT tox: 1%; IL1B secr inh: -107*; TDP1 cell noCPT: 3.7µM*

Results for CN1CCN(C(=O)c2ccc(CSc3nc4ccncc4n3Cc3ccc(F)cc3)cc2)CC1 ?
DT40 TDP1 CPT: -14%; HT1080 IDH1KD tx: -13%; ELG1 repair inh: 4%; HT1080-NT tox: -19%; IL1B secr inh: -23; TDP1 cell noCPT: -30%

What do the screens show for `Cc1ccc(C)c(N(C)C(=O)COc2cc(=O)n(C)c3ccccc23)c1`?
DT40 TDP1 CPT: inconclusive; HT1080 IDH1KD tx: 3%; ELG1 repair inh: 3%; HT1080-NT tox: -2%; IL1B secr inh: 0; TDP1 cell noCPT: inconclusive

How did CCC(=O)Nc1sc(Cc2ccc3c(c2)OCO3)c(C)c1C(N)=O do in these assays?
DT40 TDP1 CPT: inconclusive; HT1080 IDH1KD tx: -15%; ELG1 repair inh: inconclusive; HT1080-NT tox: -9%; IL1B secr inh: 0; TDP1 cell noCPT: inconclusive

What do the screens show for `Cc1nc([N+](=O)[O-])cn1CC(=O)c1ccc2c(c1)OCCCO2`?
DT40 TDP1 CPT: -30%; TDP1 cell noCPT: inconclusive

Results for CN1CCN(C2Cc3ccccc3Sc3cc(C(F)(F)F)ccc32)CC1 (centres undefined) ?
DT40 TDP1 CPT: inconclusive; HT1080 IDH1KD tx: 21µM*; HT1080-NT tox: 16µM*; IL1B secr inh: -98*; TDP1 cell noCPT: 16µM*

What do the screens show for `COc1ccc(CNC(=O)C2CC(c3ccccc3C(F)(F)F)=NO2)cc1` (centres undefined)?
DT40 TDP1 CPT: 0%; HT1080 IDH1KD tx: 4%; ELG1 repair inh: 19%; HT1080-NT tox: 8%; IL1B secr inh: -15; TDP1 cell noCPT: -10%

What do the screens show for `CC(C)C[C@H](NC(=O)c1nc[nH]c1C(=O)NCC(=O)OC(C)(C)C)C(=O)OCc1ccccc1`?
DT40 TDP1 CPT: inconclusive; HT1080 IDH1KD tx: 0%; ELG1 repair inh: -3%; HT1080-NT tox: 1%; IL1B secr inh: 32; TDP1 cell noCPT: inconclusive

High-throughput results as filed in PubChem.
